Assay results: PubChem BioAssay AID493191 (Broad Institute, 2011)
Out of some 1,300 compounds screened, about 330 (25%) were called active. No rule for the calls is given here. A selection follows. Results with a measured potency or affinity are listed apart.

Experiment: growth inhibition of MALME3 cells – cell-based, CellTiter-Glo, cherry-picked, orthogonal assay for MITF inhibitor project, dose response (AID 493191)
Conditions: MALME3 melanoma viability, CellTiter-Glo luminescence, 24 h; series mostly up to 35 µM; activity change, negative = inhibition: at the top concentration
With CCOc1ccc2cc(C#N)c(SCC(=O)OC)nc2c1 the “activity change, negative = inhibition” value was 7.87% (inactive).
With Cc1cc(C)cc(NS(=O)(=O)c2ccc3c(c2)c(=O)n(C)c(=O)n3C)c1 the “activity change, negative = inhibition” value was 2.38% (inactive).
With N#Cc1cnn2cc(CCN3CCOCC3)c(-c3ccc(F)cc3)nc12 the “activity change, negative = inhibition” value was 1.83% (inactive).
In the case of O=C(CCCc1ccccc1)N1CCN(C2CCCCC2)CC1, the “activity change, negative = inhibition” value is reported as -3.56% (inactive).
With O=C(Cn1nnc(-c2ccccc2Cl)n1)N1CCCCC1 the “activity change, negative = inhibition” value was 8.11% (inactive).
For Cc1cc(Cl)ccc1OCCCC(=O)N1CCOCC1, the “activity change, negative = inhibition” value was -4.77% (inactive).
In the case of Cc1ccc(C(=O)c2cccc(N)c2)cc1C, the “activity change, negative = inhibition” value is reported as 0.35% (inactive).
In the case of CC(C)(C)c1ccc(C(=O)N2CCCCCC2=O)cc1, the “activity change, negative = inhibition” value is reported as 6.45% (inactive).
For O=C(CSCc1c(F)cccc1F)Nc1ccccc1, the “activity change, negative = inhibition” value was 2.1% (inactive).
With CC(C)(C)OC(=O)N1CCN(C(=O)c2nc[nH]c2C(=O)N2CCN(c3ccccc3)CC2)CC1 the “activity change, negative = inhibition” value was -26% (inactive).
In the case of Cc1ccsc1C(=O)OCC(=O)Nc1sccc1C(N)=O, the “activity change, negative = inhibition” value is reported as -20.1% (inactive).
For CCCCC(=O)N/C(N)=N/c1nc2ccccc2o1, the “activity change, negative = inhibition” value was -0.61% (inactive).
For Cc1c(Cl)c([N+](=O)[O-])nn1Cc1ccc(C(=O)N/N=C\c2cc(Cl)ccc2O)o1, the “activity change, negative = inhibition” value was -5.4% (inactive).
With O=C(c1ccc([N+](=O)[O-])s1)N1CCN(c2ccccn2)CC1 the “activity change, negative = inhibition” value was -34.3% (inactive).
In the case of O=C(N/N=C/c1ccccn1)c1cc([N+](=O)[O-])cc([N+](=O)[O-])c1, the “activity change, negative = inhibition” value is reported as -7.68% (inactive).
For O=C(O)c1cc2ccccc2c(N=Nc2cccnc2)c1O, the “activity change, negative = inhibition” value was -0.206% (inactive).
For CN(C)S(=O)(=O)c1cccc(NC(=O)CSc2nc3c(cc2C#N)C(=O)CC(C)(C)C3)c1, the “activity change, negative = inhibition” value was -8.7% (inactive).
In the case of O=C(c1nnsc1S(=O)(=O)c1ccc(Cl)cc1)N1CCOCC1, the “activity change, negative = inhibition” value is reported as -35.8% (inactive).
With Nc1ccc(-c2nc3ccc(C(=O)O)cc3s2)cc1 the “activity change, negative = inhibition” value was 0.971% (inactive).
In the case of OCC1CCCC(n2cnc3c(=S)nc[nH]c32)O1 (configuration not stated), the “activity change, negative = inhibition” value is reported as -7.54% (inactive).
For COc1cccc(/C=C2/Sc3ccc(C(=O)NCCN4CCCC4)cc3NC2=O)c1, the “activity change, negative = inhibition” value was -19.7% (inactive).
In the case of CCCC1=Nc2cc(C(=O)NCCN3CCCC3)ccc2Sc2ccccc21, the “activity change, negative = inhibition” value is reported as -14.3% (inactive).
For CCN1CCCC1CNC(=O)c1ccc2c(c1)NC(=O)/C(=C\c1ccc(OC)c(OC)c1)S2 (configuration not stated), the “activity change, negative = inhibition” value was -14.6% (inactive).
For CCN1CCN(CCCNC(=O)c2ccc3c(Cl)c4c(nc3c2)CCCC4)CC1, the “activity change, negative = inhibition” value was -24.1% (inactive).
With Cc1cccc(/C=C2/Sc3ccc(C(=O)NCCN4CCCC4)cc3NC2=O)c1 the “activity change, negative = inhibition” value was -24% (inactive).
In the case of CCNc1nc(N)c(C(=O)c2ccc(Cl)s2)s1, the “activity change, negative = inhibition” value is reported as -12.9% (inactive).
For CSc1nc(N)n2nc(-c3ccc(Cl)cc3)cc2n1, the “activity change, negative = inhibition” value was -9.67% (inactive).
For CC(C)CC(=O)/C=C/n1c(=S)oc2ccccc21, the “activity change, negative = inhibition” value was -49.6% (inactive).
In the case of CN(c1cccc(NC(=O)COc2ccc(Cl)cc2Cl)c1)S(C)(=O)=O, the “activity change, negative = inhibition” value is reported as 0.563% (inactive).
With O=C(CC(=O)c1ccccc1)Nc1ccccn1 the “activity change, negative = inhibition” value was -16% (inactive).
In the case of CC(=O)Nc1cccc2c1Cc1ccccc1-2, the “activity change, negative = inhibition” value is reported as 8.57% (inactive).
For CC(=O)Nc1ccc(S(=O)(=O)N2CCn3cccc3C2C)cc1 (configuration not stated), the “activity change, negative = inhibition” value was -14% (inactive).
